Assay outcomes (PubChem BioAssay)
An excerpt weighted towards active compounds, which were near 0.44% of everything screened.
YopH PTP inh: YopH tyrosine phosphatase inhibitors, primary screen, biochemical, fluorescence Ex485/Em525; inhibition, % (test concentration not listed); 140,000 tested, 0.16% active; YopH tyrosine phosphatase [Yersinia enterocolitica]; AID 898, 2007; in the data active means inhibition above about 50%
RmlCD inh mix: RmlC and RmlD coupled enzyme inhibitors, primary screen, biochemical, 384-well, compound mixtures, retest; 110,000 tested, 0.39% active; AID 1532, 2009; inhibition, % at 5.5 µM; RmlC/RmlD coupled enzyme inhibition, 384-well mixture HTS; in the data active means inhibition above about 30%, passing the limit was not always enough; inconclusive means no clear call, values can overlap the other calls
RmlCD fluor art: counter-screen for RmlC/RmlD inhibitors: fluorescence artifact, dose response, artefact control, biochemical; 360 tested, 96% active; AID 1696, 2009; shares compounds with RmlCD inh mix; RmlC/RmlD assay fluorescence artifact counter-screen; calls only; call rule not given here;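 further: compound alone with no enzyme and no substrates present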
Hits are given with their value; . = inactive; ? = inconclusive; / = no result shown; + = active, no number.

SMILES	YopH PTP inh	RmlCD inh mix	RmlCD fluor art
NNc1nc(-c2ccccc2Cl)nc2sc3c(c12)CCCC3	.	/	/
O=C(O)C[C@H](O)C[C@H](O)/C=C/c1c(C2CC2)nc2ccccc2c1-c1ccc(F)cc1	/	.	/
O=C(CNc1ccc(Br)cc1)NNC1=NCCC1	.	/	/
Nc1nnnn1/N=C/c1cccc(O)c1	.	/	/
CC(=O)Oc1cc2oc(=O)c3c(c2cc1Cl)CCC3	.	/	+
Cc1cccc(NC(=O)CN2NS(=O)(=O)c3ccccc3C2=O)c1	.	.	/
O=C(c1ccco1)N1CCN(C(=O)c2cc3c(s2)-c2ccccc2OC3)CC1	.	46	+
COc1ccc(-c2ccnc3c(C#N)cnn23)cc1	/	/	+
Cc1cc(C)c(C#N)c(SCC(=O)CC(=O)OC(C)C)n1	.	55	+
CCCc1cc(=O)oc2c(CN3CCN(C)CC3)c(O)c(Cl)cc12	/	71	+
COc1cc(OC)cc(C(=O)N2CCC(C(=O)Nc3ccc4c(c3)OCCO4)CC2)c1	.	/	/
CCOC(=O)c1c(N)n(CCCOC(=O)c2ccco2)c2nc3ccccc3nc12	.	34	+
N#CCSc1nc2c(cc1C#N)CCCC2	.	.	/
Cc1ccc(CN2CCN(Cc3ccccc3C(F)(F)F)CC2)cc1	.	.	/
Cc1ccc(C2OC34CCCCCC3C(C#N)(C(=N)O4)C2(C#N)C#N)cc1 (centres undefined)	.	/	/
CCCc1c(C)c(C#N)c2nc3ccccc3n2c1NCCCN1CCOCC1	.	.	/
CCOC(=O)c1sc2nc(C(C)C)c3c(c2c1N)CC(C)(C)OC3	.	.	/
CC(NC(=O)NCc1cccnc1)(C(F)(F)F)C(F)(F)F	.	.	/
CC(C)CC(CO)N1CCN(C(=O)c2ccc(Cl)cc2)CCC1=O (centres undefined)	/	.	/
Nc1ccc(-c2nc3ccc(N)cc3o2)cc1	.	104	+
Cc1nc2c(sc3nc4c(cc32)COC(C)(C)C4)c(=O)o1	.	42	+
O=C(NCCN1CCCCC1)c1ccc2c(c1)OCCO2	.	.	/
O=C(NCc1ccco1)C1CCCN(S(=O)(=O)Cc2ccccc2)C1 (centres undefined)	.	.	/
CN(C1=C(N2CCCCC2)C(=O)c2ccccc2C1=O)c1ccccc1	.	.	/
CCOc1ccccc1NC(=O)C1CCCCN1S(=O)(=O)c1ccc(F)cc1 (centres undefined)	.	.	/
SMILES	YopH PTP inh	RmlCD inh mix	RmlCD fluor art
C=CCOc1ccc(C2OC34CCCCC3C(C#N)(C#N)C2(C#N)C(=N)O4)cc1 (centres undefined)	.	60	+
N#Cc1ccccc1NC(=O)Nc1ccc(Cl)cc1	.	40	+
Cc1cc(S(=O)(=O)N2CCN=C2c2ccccc2)c(Cl)cc1Cl	.	/	/
Nc1ccc2nc(-c3ccc(Cl)cc3)[nH]c2c1	.	.	/
COc1ccc([N+](=O)[O-])cc1NC(=O)c1ccc(N(Cc2ccccc2Cl)S(C)(=O)=O)cc1	.	/	/
COc1ccc(-c2csc(NC(C)c3nc4cc(C(F)(F)F)ccc4n3CCOCCO)n2)cc1 (centres undefined)	/	.	/
COc1ccc2cc(CN(Cc3cccnc3)Cc3nnnn3Cc3ccccc3)c(=O)[nH]c2c1	.	33	.
Cn1c(SCC(=O)n2c3c(c4ccccc42)CCCC3)nnc1-c1ccccc1	.	.	/
COc1cc(OC)c(C(=O)Nc2cccc(C(C)=O)c2)cc1OC	.	.	/
Cc1ccc(N(CC(=O)Nc2cccc(C)c2)S(=O)(=O)c2cccc3nonc23)cc1	.	.	/
Cc1c(C)c2cc(Cl)c(O)c(CN3CCCCC3)c2oc1=O	.	90	+
CCC(=O)Nc1cc(C)c(NC(=O)c2ccccc2OC)cn1	.	.	/
CCCCc1cc(=O)oc2c(CN3CCCC3)c(O)c(Cl)cc12	.	124	+
Cc1ccccc1-n1c(C)nnc1SCC(=O)N1CCc2ccccc2C1	.	/	/
O=C(O)CCCC(=O)N1CCN(C(c2ccccc2)c2ccccc2)CC1	.	/	/
CCCCNC(=O)c1c(N)n(CCCOC)c2nc3ccccc3nc12	.	.	/
c1ccc2cc(-c3cc4ccccn4c3)ccc2c1	.	91	+
CCCCOc1ccc(C2OC34CCCCC3C(C#N)(C#N)C2(C#N)C(=N)O4)cc1 (centres undefined)	.	161	+
CC(OC(=O)c1ccncc1)C(=O)Nc1cc(S(=O)(=O)N2CCCCC2)ccc1Cl (centres undefined)	.	/	/
CC(C)OC(=O)c1c(N)n(CCCN2CCOCC2)c2nc3ccccc3nc12	.	38	+
Cc1cccn2c(=O)c3cc(C(=O)NCCCn4ccnc4)n(C)c3nc12	.	/	/
CCCCOCCCn1c(-c2ccco2)nc2nc3ccccc3nc21	.	41	+
Nc1ccc(-c2nc3ccc(-c4nc5ccccc5o4)cc3[nH]2)cc1	.	+	+
COc1cccc(OC)c1C(=O)Nc1ccccc1N1CCCC1	.	.	/
CCn1c(COc2ccc(C)cc2)nnc1SCc1nc2ccccc2[nH]1	.	.	/
SMILES	YopH PTP inh	RmlCD inh mix	RmlCD fluor art
O=c1[nH]c2ccc(S(=O)(=O)N3CCCCC3)cc2[nH]c1=O	.	.	/
CC1CCCN(CCCNC(=O)c2coc3nc4ccccc4nc23)C1 (centres undefined)	.	140	+
C1CCC(C23CC4CC(CC(C4)C2)C3)NC1 (centres undefined)	.	.	/
CN(C)CCNC(=O)c1coc(=O)c(Br)c1	.	62	+
Cc1cc(NCCCn2ccnc2)n2c(nc3ccccc32)c1C#N	.	85	+
O=C(/C(=C(\[O-])c1ccccc1)[n+]1ccc2ccccc2c1)c1ccc(Cl)cc1	.	/	/
Cn1c(=O)c2c(nc(/C=C/c3cccc(Cl)c3)n2C)n(C)c1=O	/	.	/
Cc1ccc(NC(=O)Nc2ccccc2C#N)c(Cl)c1	.	.	/
Cc1ccnc(SCC(=O)Nc2sc3c(c2C#N)CCC(C(C)(C)C)C3)n1 (centres undefined)	.	.	/
NC(=O)c1cc[n+](CC2=C(C(=O)O)N3C(=O)[C@@H](NC(=O)C(c4ccccc4)S(=O)(=O)[O-])[C@H]3SC2)cc1 (some centres undefined)	.	.	/
Cc1c(O)c(CN2CCCC2)cc2c3c(c(=O)oc12)CCC3	.	.	/
CCCc1cc(=O)oc2c(CN3CCOCC3)c(O)ccc12	.	.	/
CN1CCN(Cc2c(O)c(Cl)cc3c(-c4ccccc4)cc(=O)oc23)CC1	.	.	/
CCc1c(C)c2ccc(O)c(CN(C)C)c2oc1=O	.	131	+
C/C(Cn1nnc2ccccc21)=N\NC(=O)c1cccc(Br)c1	.	/	/
CC(C)(C#CCN1CCCCC1)OCCOC(c1ccccc1)c1ccccc1	.	/	/
Cc1nc2ccccc2cc1C(=O)O	.	.	/
CC(C)(C)C(=O)[C@@H]1[C@@H]2C(=O)N(C3CCCCC3)C(=O)[C@@H]2[C@H]2c3ccccc3C=CN12	.	/	/
CCCCc1cc(=O)oc2cc(OCc3nn[nH]n3)c(Cl)cc12	.	.	/
CN(C)CCCNC(=S)N1CCn2c(nc3ccccc32)C1	.	/	/
CN1CCc2c(sc3c2C(=O)NC(c2ccco2)N3)C1 (centres undefined)	.	.	/
COC(=O)Cc1c(C)c2ccc(OC(=O)c3ccco3)cc2oc1=O	.	+	+
C/C(=N\NC(=O)c1[nH]c2c([N+](=O)[O-])cc(C)cc2c1-c1ccccc1)c1cccnc1	.	.	/
CCNC(=O)c1cc2c(=O)n3cccc(C)c3nc2n(CCc2ccccc2)c1=N	.	59	+
COC1=C(Nc2ccc(C)cc2)C(=O)c2ccccc2C1=O	.	/	/
C=CCNS(=O)(=O)c1ccc(OCC(=O)OC)cc1	.	.	/
CCCCc1cc(=O)oc2c(CN(C)C)c(O)ccc12	.	72	+
